Each structure is given as a SMILES string. In all, about 230,000 compounds went through this assay and fewer than 10 were called active. Calls come from the whole dose curve; as a rule, active = well fitted curve in the direction sought with a large enough effect; inconclusive = small, poorly fitted or top-dose-only effect, or effect the other way, or another doubt; inactive = no such curve, though single readings can be large or run the other way. These entries were drawn from the full list.

Chain of Alpha-galactosidase A (Homo sapiens) (P06280 whole entry, looked up): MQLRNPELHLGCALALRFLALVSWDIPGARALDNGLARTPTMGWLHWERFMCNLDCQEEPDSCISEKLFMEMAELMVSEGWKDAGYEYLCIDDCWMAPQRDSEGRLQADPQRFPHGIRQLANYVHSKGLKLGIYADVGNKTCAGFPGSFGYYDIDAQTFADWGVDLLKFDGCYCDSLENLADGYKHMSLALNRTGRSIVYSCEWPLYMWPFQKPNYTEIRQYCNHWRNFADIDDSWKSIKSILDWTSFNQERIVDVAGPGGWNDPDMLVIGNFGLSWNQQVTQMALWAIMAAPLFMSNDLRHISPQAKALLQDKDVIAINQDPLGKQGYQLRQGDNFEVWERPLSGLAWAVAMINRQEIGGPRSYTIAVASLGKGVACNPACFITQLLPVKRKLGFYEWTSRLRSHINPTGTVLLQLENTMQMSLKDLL

The target in this assay is Alpha-galactosidase A (Homo sapiens) (UniProt P06280). The assay can be described thus: qHTS Assay for Inhibitors of Human alpha-Galactosidase at pH 4.5. The following applies: purified enzyme, 4-MU-alpha-Gal fluorescence; series mostly up to 105 µM. An excerpt:
NIH Chemical Genomics Center [NCGC]
NIH Molecular Libraries Probe Production centers Network [MLPCN]
Assay Submitter (PI): Wei Zheng
Alpha-galactosidase is a homodimeric glycoprotein that hydrolyzes the terminal alpha-galactosyl moieties from glycolipids and glycoproteins. Deficiency of this enzyme results in Fabry Disease with progressive accumulation of globotriaosylceramide and other glycosphingolipids in vascular endothelial cells that causes renal failure, myocardial infarction and stroke, and premature death in patients. It has been reported that the improper folding and trafficking of alpha-galactosidase resulting from the genetic mutations may account for a significant numbers of Fabry patients. […] We optimized this alpha-galactosidase assay in 1536-well plate format for identifying the novel small molecule inhibitors with the structures other than the sugar analogs in order to develop the new pharmacological chaperones. Although this assay has the same protocol as PubChem AID 992, this is a separate project and, therefore, is published as a separate assay
NCGC Assay Protocol Summary:
This is a fluorogenic enzyme assay with 4-Methylumbelliferyl alpha-D-galactopyranoside as the substrate and human […] as the enzyme preparation. Upon the hydrolysis of this fluorogenic substrate, the resulting product, […]. 4-Methyllumbelliferone, can be excited at 365 nm and emits at 440 nm. This fluorescence which can be detected by a standard fluorescence plate reader. Data were normalized to the controls for basal activity (without enzyme) and 100% activity (with enzyme). In the AC50 values were determined from concentration-response data modeled with the standard Hill equation.
Assay buffer: 50 mM citric acid (titrated with potassium phosphate to pH 4.5), 0.005% Tween-20, pH 4.5. (pH 4.5 is an optimal condition for this enzyme assay)
1536-well assay protocol for the human alpha-galactosidase:
(1) Add 2 ul/well of enzyme (12 nM final)
(2) Add 23 nL compounds in DMSO solution. The final titration was 0.7 nM to 77 uM.
(3) Add 1 ul of substrate (400 uM final)
(4) Incubate at room temperature for 20 min.
(5) Add 2 ul stop solution (1M NaOH and 1M Glycine mixture, pH 10)
(6) Detect the assay plate in a ViewLux plate reader (PerkinElmer) with Ex=365 nm and Em=440nm.
Keywords: MLSMR, MLPCN, NIH Roadmap, qHTS, NCGC, : Alpha-galactosidase, Fabry Disease, pharmacological chaperone, chaperone therapy
(qHTS replaces the single test concentration by a dilution series.)
`Cc1nc2c(ncn2-c2ccccc2)c(=O)n1NC(=O)CN1CCCC1`: the activity change, negative = inhibition result is “inactive”. In the case of `CC(=O)Nc1sc2c(c1C(c1cccc(F)c1)N1CCN(CCO)CC1)CCCC2` (stereo not drawn), the activity change, negative = inhibition result is “inactive”.

Regarding `CCCCC[C@H](O)/C=C/[C@@H]1[C@@H](CC(=O)CCC(=O)O)[C@@H](O)C[C@H]1O`, the activity change, negative = inhibition result was “inactive”. The value for `O=C1C=C(c2ccccc2)CCC1` was “inactive”; that for `COc1ccc(NC(=O)C2CCC(CNc3c(N4CCCCC4)c(=O)c3=O)CC2)c(OC)c1` (stereo not drawn) was “inactive”.

Consider `COc1ccc(N2CCN(Cc3nnc(-c4ccccc4)o3)CC2)cc1`, for which the activity change, negative = inhibition entry was “inactive”. As for `CC/C=C\C/C=C\C/C=C\C/C=C\C/C=C\C/C=C\CCC(=O)NCCc1ccc(O)c(O)c1`, the activity change, negative = inhibition result was “inactive”. The value for `CCOC(=O)C1=NO[C@@]2(C=C(Br)C(=O)[C@H]3O[C@H]32)C1` was “inactive”. The value for `C=CCn1c(CCNC(=O)c2cccs2)n[nH]c1=S` was “inactive”. For `Cc1ccccc1NC(=O)c1ccc(COc2ccc3c(C)cc(=O)oc3c2)cc1` the value was “inactive”; for `COC(=O)Cc1ccc(Oc2ncc(C(F)(F)F)cc2Cl)cc1`, “inactive”; for `CONc1nc2nonc2nc1NOC`, “inactive”. As for `CCCCCCCCCCCCC(NC(C)=O)(C(=O)OCC)C(=O)OCC`, the activity change, negative = inhibition entry is “inactive”. The value for `CCN(CC)CC(=O)Nc1sc2c(c1C(=O)c1ccccc1C)CCC2` was “inactive”; that for `CCCCNC(=O)C1CCCN(S(=O)(=O)c2ccc(S(=O)(=O)NCC(C)C)cc2)C1` (stereo not drawn) was “inactive”; that for `CCOc1cc(NC(=O)CCl)c(OCC)cc1NC(C)=O` was “inactive”.

Take `CCn1c(CN2C(=O)CSc3ccccc32)n[nH]c1=S`: the activity change, negative = inhibition result is “inactive”.

As to `CCOC(=O)N1CCN(c2cc(C)c([N+](=O)[O-])cc2F)CC1`, the activity change, negative = inhibition entry was “inactive”. For the compound `Cc1noc(C)c1C(=O)N(CC(=O)NC1CCCC1)Cc1ccccc1F`, the activity change, negative = inhibition result was “inactive”. For `CC(C)Oc1ccc(CCc2nnc(SCC(=O)O)n2-c2ccccc2)cc1` the value was “inactive”. Consider `Cc1ccccc1CSc1nnc(CCCCCNC(=O)OC(C)(C)C)o1`, for which the activity change, negative = inhibition entry was “inactive”. For `Cc1ccccc1CCN(CC(=O)NC1CCCCC1)C(=O)c1csnn1` the value was “inactive”; for `CCc1c(O)nc(SCC(=O)Nc2ccccc2)n(C(C)CC)c1=O` (stereo not drawn), “inactive”; for `COc1ccc(NC(=O)c2ccccc2[N+](=O)[O-])cc1OC`, “inactive”. The value for `CC(C)(C)c1nnc(NC(=O)C2c3ccccc3Oc3ccccc32)s1` was “inactive”; that for `O=C(Nc1ccc(N2CCOCC2)nc1)c1c(F)cccc1F` was “inactive”; that for `COc1ccc(/C=C/CN2CCCC(C(=O)c3cc(F)ccc3F)C2)cc1` (stereo not drawn) was “inactive”.

Consider `Cc1cccc(CN2CCN(Cc3cnn(-c4ccccc4F)c3)CC2CCO)n1` (stereo not drawn), for which the activity change, negative = inhibition result was “inactive”. In the case of `CCCCc1ccc(NC(=S)NCCCN2CCOCC2)cc1`, the activity change, negative = inhibition result is “inactive”. For `C=CCC(C)(O)c1ccco1` (stereo not drawn) the value was “inactive”. For `COc1c(O)cc2oc(-c3ccc(O)c(O)c3)cc(=O)c2c1O`, the activity change, negative = inhibition result was “inactive”. As for `O=C1OCCN1C(=O)[C@H]1[C@H](c2ccc(F)cc2)C(c2ccccc2)=NN1c1ccc(Br)cc1`, the activity change, negative = inhibition entry is “inactive”. The value for `C=C(C)C(=O)c1ccc(F)cc1` was “inactive”; that for `CC(C)(C)OC(=O)NCCCCC1=CC2=CC(=O)C(C)(OC(=O)c3cccs3)C(=O)C2=CO1` (stereo not drawn) was “inactive”; that for `C=C(C(C)=O)C(O)c1cccs1` (stereo not drawn) was “inactive”. For `COc1ccc(C(=O)OCC(=O)NC(=O)CCSc2ccccc2)cc1` the value was “inactive”; for `Cc1ccc(N2C(=O)C(CC(=O)Nc3cccc(F)c3)N(CCc3ccncc3)C2=O)cc1` (stereo not drawn), “inactive”; for `CCCCCCCCn1c2c(c(=N)c3c1CCC3)CCCC2`, “inactive”.

For `CN(c1ccc2nc3ccccc3c(=O)n2n1)C1CCCCC1`, the activity change, negative = inhibition entry is “inactive”. The value for `Cc1ccc(Nc2nc(N)nc(CN3CCN(Cc4ccccc4)CC3)n2)cc1Cl` was “inactive”. For `Cc1ccc(NC(=O)c2csc3c2CCCC3)cc1` the value was “inactive”. For `C=CC(C1=CC(=O)C=CC1=O)c1ccc(O)cc1` (stereo not drawn) the value was “inactive”; for `Cc1nc(NC(=O)C2CCCCC2)sc1C`, “inactive”; for `c1ccc(CN=C2Nc3ccccc3CS2)nc1`, “inactive”. Turning to `O=C(CSc1nnc(-c2ccncc2)n1-c1ccc(Cl)cc1)Nc1ccc(C(=O)O)cc1`, the activity change, negative = inhibition result is “inactive”. For `C[C@H]1Cc2c(-c3ccccc3)nc3c(c2CO1)CN(C(=O)C1CC1)CC3` the value was “inactive”.

For `O=c1c2c(nc3cc(-c4cccc(Cl)c4)[nH]n13)CCCC2`, the activity change, negative = inhibition result is “inactive”.

Turning to `CC(C)C1=CC2=CC[C@H]3[C@](C)(C(=O)O)CCC[C@]3(C)C2CC1` (stereo partly drawn), the activity change, negative = inhibition entry is “inactive”. Regarding `COc1ccc(CCNC2=CC(=O)CC(C)(C)C2)cc1`, the activity change, negative = inhibition entry is “inactive”. As to `O=C(CC(=O)N/N=C\c1cccc(Cl)c1Cl)NCc1ccccc1`, the activity change, negative = inhibition entry is “inactive”. For `COc1cc(NC(=O)c2cncc(-c3ccc(C#N)cc3)c2)cc(C(=O)Nc2cccc(C(F)(F)F)c2)c1` the value was “inactive”; for `COc1cccc(-c2cc(=O)c3cc(NC(=O)c4ccc(C)cc4)ccc3[nH]2)c1`, “inactive”.

Turning to `Cc1nc(-c2ccc(Cl)cc2)sc1C1(C)CC(c2ccccc2F)=NO1` (stereo not drawn), the activity change, negative = inhibition entry is “inactive”. The value for `COc1ccc(/C=C2\NC(=O)[C@@H]3Cc4ccccc4CN3C2=O)cc1` was “inactive”. For `CC(C)Cc1nc(Nc2ccc(S(=O)(=O)N3CCCC3)cc2)c2nnn(Cc3ccccc3)c2n1` the value was “inactive”.

In the case of `NC(=O)COc1ccc(C23CC4CC(CC(C4)C2)C3)cc1`, the activity change, negative = inhibition result was “inactive”. As to `COc1ccc(OC)c(S(=O)(=O)Nc2cccc(-c3ccc4nncn4n3)c2)c1`, the activity change, negative = inhibition entry was “inactive”. The value for `COC(=O)C1=C(C(=O)OC)C(c2cc([N+](=O)[O-])ccc2O)c2sc(=O)[nH]c2S1` (stereo not drawn) was “inactive”; that for `CCCCNS(=O)(=O)c1ccc2nc(SCC(=O)Nc3cc(C)cc(C)c3)[nH]c2c1` was “inactive”; that for `CCOC(=O)C1=C(C)c2ccccc2OC1C(=O)OCC` (stereo not drawn) was “inactive”. Consider `O=C(COc1cc(Cl)c(Cl)cc1Cl)NC(=O)NC1CCCC1`, for which the activity change, negative = inhibition entry was “inactive”. The value for `COc1ccc(-c2c(C)cc3oc(=O)cc(-c4ccccc4)c3c2C)cc1C=O` was “inactive”. The value for `CCCCCCCCCCCCN1C(=O)CSC1c1cccnc1` (stereo not drawn) was “inactive”; that for `C=C(C(C)=O)C(O)c1ccc([N+](=O)[O-])cc1` (stereo not drawn) was “inactive”; that for `C=CCOC(=O)NC(c1ccc(F)c(F)c1)C(C(=O)COC)C(=O)OC` (stereo not drawn) was “inactive”. For `COc1ccc(-c2nc3c(c4c2C[C@H](c2ccccc2)OC4)CN(C(=O)c2cccnc2)CC3)c(C)c1` the value was “inactive”; for `COC(=O)C1(C(C)=O)CC2=CC[C@H]3C(=O)N(c4ccccc4)C(=O)[C@H]3[C@@H]2Cc2ccccc2[C@@H]1C[N+](=O)[O-]` (stereo partly drawn), “inactive”. With `Cc1cccc(-c2nc3ccccc3c(=O)n2NC(=O)Cc2ccc(Cl)cc2)c1`, the activity change, negative = inhibition entry was “inactive”.

Source of the values: PubChem BioAssay AID1467 (National Center for Advancing Translational Sciences (NCATS), 2008).
